For nine compounds, outcome and AC50 results are on record in PubChem BioAssay (EPA / NIEHS).

Activity calls are given as the source filed them. How the source made its calls: active means hit-call score of the fitted dose curve at least 0.9, where 1 is the maximum; inactive means score below 0.9.

A word on the AC50: it is the midpoint of the concentration-response curve, whichever way the signal moves.

Assay [1] in a line: ATG_GLI_CIS: Attagene CIS-FACTORIAL HepG2 Assay for human Zinc Finger Protein GLI1 (AID 2282945). Particulars: HepG2, Attagene cis-factorial reporter mRNA, GLI element; actives raise or lower the signal. The method, boiled down:
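Bidirectional curve fits relative to DMSO, using reporter mRNA levels from RT-PCR plus capillary electrophoresis. Cells were HepG2 transiently carrying cis-regulated reporter constructs, harvested 24 h after dosing.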

Assay [2] can be described thus: ATG_ISRE_CIS: Attagene CIS-FACTORIAL HepG2 Assay for human Interferon Regulatory Factor 1 (IRF1) binding to an Interferon-Stimulated Response Element (ISRE) (AID 2282948). Particulars: HepG2 ISRE cis-reporter (Attagene), mRNA transcription readout; actives raise or lower the signal. The method, boiled down: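 Read-out: fluorescent RT-PCR products resolved by capillary electrophoresis, reporting endogenous transcription factor activity via ISRE-driven reporter mRNA in transfected HepG2 cells dosed for 24 h; gain or loss fitted relative to DMSO.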

A short description of assay [3]: ATG_M_32_CIS: Attagene CIS-FACTORIAL HepG2 Assay for M32 Transcription Factor (Internal Marker) (AID 2282949).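 Further: background control marker of the multiplexed CIS panel rather than a real target.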 Particulars: HepG2 Attagene cis-factorial M32 reporter, mRNA; actives raise or lower the signal. The method, boiled down: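 Using DMSO as baseline, bidirectional curve fits were applied to reporter mRNA signals. These came from transiently transfected HepG2 cells exposed for 24 h, with RNA analysed by RT-PCR, FAM primer extension, HpaI digestion and CE.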

Assay [4] is described as follows: ATG_M_06_CIS: Attagene CIS-FACTORIAL HepG2 Assay for M06 Transcription Factor (Internal Marker) (AID 2282950). Particulars: HepG2 Attagene CIS-FACTORIAL M06 internal marker reporter; actives raise or lower the signal. In short, it runs like this:
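Steps: transfect HepG2 with multiplexed cis-element reporter constructs; dose chemical 24 h; extract RNA with DNase treatment; reverse-transcribe, PCR-amplify, 6-FAM label, HpaI digest; separate fragments by capillary electrophoresis. Activity fitted both directions versus DMSO.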

Assay [5] has as its target Hypoxia-inducible factor 1-alpha (Homo sapiens) (UniProt Q16665). Briefly: ATG_HIF1a_CIS: Attagene CIS-FACTORIAL HepG2 Assay for human Hypoxia Inducible Factor 1 (HIF1A) (AID 2282951). The conditions noted are these: HepG2 Attagene cis-factorial HIF1a reporter transcription; actives raise or lower the signal. The method, boiled down:
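HepG2, transient cis-reporter library, 24 h dosing. RNA → RT (oligo dT) → PCR → 6-FAM primer extension → HpaI → CE. Bidirectional curve fit vs DMSO.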

Assay [6] concerns the target Hepatocyte nuclear factor 6 (Homo sapiens) (UniProt Q9UBC0). In words: ATG_HNF6_CIS: Attagene CIS-FACTORIAL HepG2 Assay for human Hepatocyte Nuclear Factor 6 (HNF6) (AID 2282952). Particulars: HepG2 Attagene cis-factorial HNF6 reporter transcription; actives raise or lower the signal. In short, it runs like this: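 Using cis-element reporters in HepG2 liver cells, the assay tracks endogenous factor-driven transcription 24 h post-dosing. Signal comes from 6-FAM-labelled, HpaI-digested RT-PCR fragments, with gain or loss scored against DMSO.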

Assay [7] addresses Heat shock factor protein 1 (Homo sapiens) (UniProt Q00613). Briefly: ATG_HSE_CIS: Attagene CIS-FACTORIAL HepG2 Assay for human Heat Shock Transcription Factor 1 (HSE) (AID 2282953). Particulars: HepG2 HSE cis-reporter, Attagene RNA transcription; actives raise or lower the signal. In short, it runs like this:
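Cells were transfected with cis-element-driven reporter constructs, dosed for 24 h, then total RNA was reverse-transcribed and reporter cDNA amplified, FAM-labelled and digested with HpaI. Fragments were resolved by capillary electrophoresis; gain or loss was fitted against DMSO.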

Assay [8] in a line: ATG_MRE_CIS: Attagene CIS-FACTORIAL HepG2 Assay for human Metal Responsive Element (MRE) (AID 2282954). Particulars: HepG2 MRE cis-reporter transcription, Attagene multiplex; actives raise or lower the signal. In short, it runs like this:
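Multiplexed cis-reporter assay in human HepG2 liver cells, 24 h incubation with test chemical. Reporter transcripts measured by RT-PCR and capillary electrophoresis; values from bidirectional curve fitting versus DMSO.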

Assay [9] in a line: ATG_PBREM_CIS: Attagene CIS-FACTORIAL HepG2 Assay for human Phenobarbital-responsive Enhancer Module (PBREM) (AID 2282955). Particulars: HepG2 PBREM cis-reporter, Attagene multiplexed transcription; actives raise or lower the signal. In short, it runs like this: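 HepG2, transient MRTU transfection, 24 h dosing; RNA → oligo(dT) RT → PCR → 6-FAM extension → HpaI → CE. Bidirectional fit vs DMSO.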

The target of assay [10] is Paired box protein Pax-6 (Homo sapiens) (UniProt P26367). In words: ATG_Pax6_CIS: Attagene CIS-FACTORIAL HepG2 Assay for human Paired Box 6 (PAX6) (AID 2282956). Particulars: HepG2 CIS-FACTORIAL PAX6 reporter transcription, RNA readout; actives raise or lower the signal. The method, boiled down: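 Readout: reporter transcript fluorescence after RT-PCR and capillary electrophoresis. Cells: HepG2, transiently transfected with cis-regulated MRTUs. Exposure 24 h. Gain or loss of signal fitted bidirectionally relative to DMSO.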

A short description of assay [11]: ATG_PXRE_CIS: Attagene CIS-FACTORIAL HepG2 Assay for human Pregnane X Receptor Element (PXRE) (AID 2282957). Particulars: HepG2 Attagene CIS-FACTORIAL PXRE reporter, mRNA; actives raise or lower the signal. The method, boiled down:
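Using HepG2 transfected with multiple reporter transcription units, endogenous factor-driven transcription was scored as reporter mRNA after 24 h exposure.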

Assay [12] in a line: ATG_PPRE_CIS: Attagene CIS-FACTORIAL HepG2 Assay for human Peroxisome Proliferator-activated Response Element (PPRE) (AID 2282958). The conditions noted are these: HepG2 PPRE cis-element reporter, Attagene transcription factor profiling; actives raise or lower the signal. The method, boiled down: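 Transcript-level reporter induction in transfected HepG2 cells after 24 h chemical exposure, quantified by fluorescence from RT-PCR products separated by capillary electrophoresis.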

Assay [13] is described as follows: ATG_Sox_CIS: Attagene CIS-FACTORIAL HepG2 Assay for human SRY-box transcription factor (SOX) (AID 2282960). Particulars: HepG2 Attagene cis-factorial SOX reporter, mRNA; actives raise or lower the signal. The method, boiled down:
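Cells were transfected with reporter constructs under cis-regulatory promoters, then exposed to chemicals for 24 h. Reporter transcripts were quantified by fluorescence after RT-PCR and capillary electrophoresis; activity was fitted in both directions against DMSO.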

The target in assay [14] is Transcription factor Sp1 (Homo sapiens) (UniProt P08047). In words: ATG_Sp1_CIS: Attagene CIS-FACTORIAL HepG2 Assay for human Specificity Protein 1 (Sp1) (AID 2282961). The conditions noted are these: HepG2 Sp1 cis-reporter transcription, actives raise or lower the signal. The method, boiled down: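 Measures mRNA induction of an Sp1-linked reporter in HepG2 cells 24 h post-dosing. Multiplexed reporters read by RT-PCR and capillary electrophoresis; DMSO serves as negative control and baseline.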

A short description of assay [15]: ATG_SREBP_CIS: Attagene CIS-FACTORIAL HepG2 Assay for human Sterol Regulatory Element Binding (SREBP) (AID 2282962). Particulars: HepG2 Attagene cis-factorial SREBP reporter, mRNA; actives raise or lower the signal. In short, it runs like this: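 Readout: fluorescent reporter-transcript peaks resolved by capillary electrophoresis after RT-PCR. Cells were human HepG2 carrying transfected cis-promoter reporter constructs, dosed for 24 h. Gain or loss of signal was fitted against DMSO controls.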

A short description of assay [16]: ATG_TA_CIS: Attagene CIS-FACTORIAL HepG2 Assay for human TA Basal Promoter (AID 2282964). The conditions noted are these: HepG2 Attagene CIS-factorial TA basal promoter reporter; actives raise or lower the signal. In short, it runs like this: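 Steps: transfect HepG2 with MRTUs; dose 24 h; isolate RNA, DNase-treat, reverse-transcribe; PCR and FAM-label reporter cDNA; digest with HpaI 2h at 37 C; run capillary electrophoresis. Activity fitted both directions against DMSO.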

Assay [17] is described as follows: ATG_GRE_CIS: Attagene CIS-FACTORIAL HepG2 Assay for human Glucocorticoid Response Elements (GRE) (AID 2282947). The conditions noted are these: HepG2 GRE cis-reporter, Attagene multiplex mRNA; actives raise or lower the signal. In short, it runs like this:
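Multiplexed cis-reporter mRNA induction, HepG2, 24 h post-dose. RT-PCR, FAM-labelled, HpaI-digested amplicons by CE. Bidirectional fit vs DMSO.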

Assay [18] is described as follows: ATG_RORE_CIS: Attagene CIS-FACTORIAL HepG2 Assay for human RAR-related Orphan Receptor Element (RORE) (AID 2282959). The conditions noted are these: HepG2 Attagene cis-factorial RORE reporter, mRNA; actives raise or lower the signal. In short, it runs like this:
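Multiplexed reporter assay measuring mRNA induction from a cis promoter element in transiently transfected HepG2 cells after 24 h treatment. Detection via RT-PCR and capillary electrophoresis fluorescence; DMSO serves as baseline.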

For assay [19], the target named is Signal transducer and activator of transcription 3 (Homo sapiens) (UniProt P40763). Briefly: ATG_STAT3_CIS: Attagene CIS-FACTORIAL HepG2 Assay for human Signal Transducer and Activator of Transcription 3 (STAT3) (AID 2282963). The conditions noted are these: HepG2, Attagene cis-factorial STAT3 reporter transcription; actives raise or lower the signal. The method, boiled down: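 Cis-factorial format: endogenous transcription factors in HepG2 drive transfected reporter units. After 24 h treatment, reporter RNA was reverse-transcribed, amplified, FAM-labelled and HpaI-digested before CE analysis; activity scored in both directions against DMSO.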
Sequence of Signal transducer and activator of transcription 3 (Homo sapiens) (P40763 whole entry, looked up): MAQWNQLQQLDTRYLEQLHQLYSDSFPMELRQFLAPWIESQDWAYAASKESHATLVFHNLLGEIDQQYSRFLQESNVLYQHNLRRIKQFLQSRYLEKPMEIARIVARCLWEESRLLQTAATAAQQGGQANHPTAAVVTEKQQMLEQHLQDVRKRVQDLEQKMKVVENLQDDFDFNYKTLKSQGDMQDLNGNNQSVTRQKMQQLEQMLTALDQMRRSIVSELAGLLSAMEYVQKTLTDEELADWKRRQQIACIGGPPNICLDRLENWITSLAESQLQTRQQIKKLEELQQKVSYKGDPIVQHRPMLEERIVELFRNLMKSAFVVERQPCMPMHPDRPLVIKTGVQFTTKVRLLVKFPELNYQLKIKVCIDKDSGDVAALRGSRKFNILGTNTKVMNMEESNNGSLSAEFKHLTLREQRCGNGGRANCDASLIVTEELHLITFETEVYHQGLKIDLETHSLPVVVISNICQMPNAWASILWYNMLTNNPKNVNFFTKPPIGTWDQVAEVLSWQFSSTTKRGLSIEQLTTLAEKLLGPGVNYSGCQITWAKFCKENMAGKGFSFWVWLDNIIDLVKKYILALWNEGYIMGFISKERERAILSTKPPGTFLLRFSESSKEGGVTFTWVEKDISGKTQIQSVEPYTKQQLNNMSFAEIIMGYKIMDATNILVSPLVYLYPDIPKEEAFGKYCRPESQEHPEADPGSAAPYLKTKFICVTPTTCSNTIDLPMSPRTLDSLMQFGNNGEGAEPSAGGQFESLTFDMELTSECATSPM

Sequence of Transcription factor Sp1 (Homo sapiens) (P08047 whole entry, looked up): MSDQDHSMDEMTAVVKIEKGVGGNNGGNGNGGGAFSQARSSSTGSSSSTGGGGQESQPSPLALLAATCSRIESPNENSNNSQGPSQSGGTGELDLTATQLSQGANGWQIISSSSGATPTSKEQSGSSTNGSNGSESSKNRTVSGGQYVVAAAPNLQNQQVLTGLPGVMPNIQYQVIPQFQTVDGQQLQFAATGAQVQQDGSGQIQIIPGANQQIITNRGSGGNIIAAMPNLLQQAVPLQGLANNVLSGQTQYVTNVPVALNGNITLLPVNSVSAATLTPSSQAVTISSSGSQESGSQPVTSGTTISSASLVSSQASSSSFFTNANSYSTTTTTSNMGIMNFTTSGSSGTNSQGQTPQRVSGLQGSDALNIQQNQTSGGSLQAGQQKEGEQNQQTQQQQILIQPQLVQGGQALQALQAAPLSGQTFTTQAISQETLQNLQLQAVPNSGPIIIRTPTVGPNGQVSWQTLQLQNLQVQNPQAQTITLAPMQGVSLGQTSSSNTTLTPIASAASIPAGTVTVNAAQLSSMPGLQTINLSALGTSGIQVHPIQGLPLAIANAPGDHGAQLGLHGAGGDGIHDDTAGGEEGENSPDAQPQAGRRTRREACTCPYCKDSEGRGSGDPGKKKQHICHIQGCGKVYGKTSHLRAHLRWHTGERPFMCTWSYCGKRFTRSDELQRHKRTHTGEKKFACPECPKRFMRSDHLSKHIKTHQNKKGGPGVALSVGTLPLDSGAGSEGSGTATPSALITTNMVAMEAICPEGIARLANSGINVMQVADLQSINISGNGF
Sequence of Hypoxia-inducible factor 1-alpha (Homo sapiens) (Q16665 whole entry, looked up): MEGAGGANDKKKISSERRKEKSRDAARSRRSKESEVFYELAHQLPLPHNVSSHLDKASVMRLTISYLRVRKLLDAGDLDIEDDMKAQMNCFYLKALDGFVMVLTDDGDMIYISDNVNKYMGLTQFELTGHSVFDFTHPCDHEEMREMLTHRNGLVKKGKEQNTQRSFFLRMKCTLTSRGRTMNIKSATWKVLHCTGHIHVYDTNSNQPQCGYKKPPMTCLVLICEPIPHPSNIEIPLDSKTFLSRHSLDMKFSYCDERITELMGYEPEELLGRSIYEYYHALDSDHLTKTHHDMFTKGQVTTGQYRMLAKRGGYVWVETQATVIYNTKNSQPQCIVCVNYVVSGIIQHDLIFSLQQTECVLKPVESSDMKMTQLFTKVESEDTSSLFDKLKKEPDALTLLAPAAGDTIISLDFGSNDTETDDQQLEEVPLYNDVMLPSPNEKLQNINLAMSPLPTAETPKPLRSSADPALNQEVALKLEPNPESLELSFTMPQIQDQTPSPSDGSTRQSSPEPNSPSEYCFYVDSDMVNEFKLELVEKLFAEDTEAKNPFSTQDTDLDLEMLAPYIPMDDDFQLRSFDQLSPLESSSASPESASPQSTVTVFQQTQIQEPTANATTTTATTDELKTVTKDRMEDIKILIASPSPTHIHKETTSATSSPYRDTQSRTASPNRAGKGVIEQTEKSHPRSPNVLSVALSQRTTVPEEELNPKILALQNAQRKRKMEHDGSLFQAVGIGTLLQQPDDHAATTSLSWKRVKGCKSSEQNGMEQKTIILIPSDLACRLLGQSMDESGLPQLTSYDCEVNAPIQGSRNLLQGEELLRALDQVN
Sequence of Heat shock factor protein 1 (Homo sapiens) (Q00613 whole entry, looked up, the tested form may be a part): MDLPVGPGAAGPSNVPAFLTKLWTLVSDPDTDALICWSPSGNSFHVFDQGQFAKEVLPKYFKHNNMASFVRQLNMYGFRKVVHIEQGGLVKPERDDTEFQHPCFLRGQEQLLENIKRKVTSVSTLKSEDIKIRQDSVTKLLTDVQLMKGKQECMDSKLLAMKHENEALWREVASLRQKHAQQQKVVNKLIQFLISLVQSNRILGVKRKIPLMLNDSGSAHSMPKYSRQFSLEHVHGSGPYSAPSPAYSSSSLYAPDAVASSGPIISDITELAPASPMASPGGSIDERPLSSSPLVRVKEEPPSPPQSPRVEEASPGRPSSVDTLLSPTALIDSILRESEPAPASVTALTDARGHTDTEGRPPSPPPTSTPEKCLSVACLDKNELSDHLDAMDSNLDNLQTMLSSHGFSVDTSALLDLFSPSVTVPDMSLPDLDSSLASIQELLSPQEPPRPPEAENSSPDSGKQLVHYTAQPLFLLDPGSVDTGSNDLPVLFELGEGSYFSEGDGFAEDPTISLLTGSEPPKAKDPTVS
Sequence of Hepatocyte nuclear factor 6 (Homo sapiens) (Q9UBC0 whole entry, looked up, the tested form may be a part): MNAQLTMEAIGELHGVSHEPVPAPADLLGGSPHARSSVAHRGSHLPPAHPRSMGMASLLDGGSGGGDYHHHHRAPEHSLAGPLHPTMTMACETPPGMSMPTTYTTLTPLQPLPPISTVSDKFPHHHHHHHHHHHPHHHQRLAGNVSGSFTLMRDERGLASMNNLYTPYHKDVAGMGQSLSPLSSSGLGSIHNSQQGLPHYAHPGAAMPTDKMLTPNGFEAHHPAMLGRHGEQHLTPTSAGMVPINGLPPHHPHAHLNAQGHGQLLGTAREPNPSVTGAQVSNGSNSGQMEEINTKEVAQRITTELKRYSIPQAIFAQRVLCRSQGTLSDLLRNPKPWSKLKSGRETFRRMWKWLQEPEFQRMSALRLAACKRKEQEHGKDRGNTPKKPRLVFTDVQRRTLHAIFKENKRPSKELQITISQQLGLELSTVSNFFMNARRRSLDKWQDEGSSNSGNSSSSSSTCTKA
Sequence of Paired box protein Pax-6 (Homo sapiens) (P26367 whole entry, looked up): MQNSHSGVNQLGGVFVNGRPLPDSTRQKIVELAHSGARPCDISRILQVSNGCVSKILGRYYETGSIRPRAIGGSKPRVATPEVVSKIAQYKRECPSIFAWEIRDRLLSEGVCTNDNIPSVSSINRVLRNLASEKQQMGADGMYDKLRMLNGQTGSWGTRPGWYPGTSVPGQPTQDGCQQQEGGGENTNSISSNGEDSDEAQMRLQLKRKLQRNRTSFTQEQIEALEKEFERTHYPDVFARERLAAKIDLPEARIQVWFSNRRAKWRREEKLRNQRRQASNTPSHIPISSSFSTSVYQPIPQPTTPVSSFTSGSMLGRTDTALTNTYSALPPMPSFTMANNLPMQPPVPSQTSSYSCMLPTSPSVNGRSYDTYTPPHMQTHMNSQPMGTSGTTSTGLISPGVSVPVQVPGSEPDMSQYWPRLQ

For `[O-]/[N+](=N\O)c1ccccc1`, the compound was classed as inactive in assay [1], in [2], in assay [3], in assay [4], in [5] and in assay [6]. Besides, the compound was classed as inactive in [7], in assay [8], in assay [9], in assay [10], in assay [12] and in assay [13]. The result in assay [14], in assay [15] and in [16] was inactive. Moreover, the AC50 in assay [11] was 26.6 µM (active).

`Cc1ccc(C(C)(C)O)cc1`: the result in assay [1], in assay [17], in assay [3], in assay [4], in assay [5] and in assay [6] was inactive. Moreover, the compound was classed as inactive in assay [7], in assay [8], in assay [9], in assay [10], in assay [11] and in [12]. For the same compound, the result in assay [18], in assay [13], in [14], in [15], in [19] and in assay [16] was inactive.

For the compound `CC(O)CN` (configuration not stated), the result in assay [1], in [17], in assay [3], in assay [4], in assay [5] and in assay [6] was inactive. For the same compound, the outcome in assay [8], in assay [11], in assay [18], in [13], in [14] and in assay [15] was inactive. Also, the result in [19] and in assay [16] was inactive.

As for `NC(=O)NC(N)=O`, the result in assay [1], in assay [2], in assay [3], in [4], in assay [5] and in assay [6] was inactive. The outcome in assay [7], in assay [8], in [9], in assay [10], in assay [11] and in [12] was inactive. The outcome in assay [18], in assay [13], in assay [14], in [15], in assay [19] and in [16] was inactive.

In the case of `CC/C=C\CCOC(C)OCC` (configuration not stated), the compound was called inactive in assay [1], in assay [17], in [3], in assay [4], in [5] and in assay [6]. Moreover, the compound was classed as inactive in assay [7], in assay [8], in assay [9], in assay [11], in assay [12] and in assay [18]. Besides, the compound was classed as inactive in assay [13], in [14], in assay [15], in assay [19] and in [16].

In the case of `O=C(C=Cc1ccccc1)OCCCc1ccccc1`, the result in assay [1], in [17], in [3], in assay [4], in assay [5] and in assay [6] was inactive. Further, the compound was called inactive in [7], in assay [8], in assay [9], in assay [10], in assay [18] and in [13]. Further, the compound was called inactive in assay [14], in [15], in [19] and in assay [16]. For the same compound, the half-maximal activity concentration (AC50) in assay [11] is 19.9 µM (active).

In the case of `O=C(O)c1cc2ccccc2cc1O`, the result in [1], in [17], in [2], in [3], in [4] and in assay [6] was inactive. Further, the result in assay [8], in assay [10], in assay [18], in assay [13], in [14] and in [15] was inactive. Besides, the compound was classed as inactive in assay [19] and in assay [16]. For the same compound, the concentration at half-maximal activity (AC50) in [11] was 54.4 µM (active); in assay [12] it was 52 µM (active).

Consider `CNC(=C[N+](=O)[O-])NCCSCc1ccc(CN(C)C)o1`, for which the call in [1], in assay [17], in assay [2], in assay [3], in assay [4] and in assay [8] was inactive. Moreover, the result in assay [9], in [10], in assay [11], in [12], in assay [18] and in assay [13] was inactive. Moreover, the outcome in assay [14], in assay [15], in [19] and in [16] was inactive.

Take `C=COCC1CCC(COC=C)CC1` (configuration not stated): the compound was classed as inactive in assay [1], in assay [17], in [2], in assay [3], in assay [4] and in assay [8]. Further, the outcome in assay [9], in assay [10], in assay [11], in assay [18], in [13] and in assay [14] was inactive. The result in assay [15], in assay [19] and in assay [16] was inactive.
